This is a sample that favours compounds with a hit; in the whole collection about 5.2% have one here.
SKN-1 inh = suppressors of acrylamide-induced Pgst-4::GFP reporter in worms, primary screen, SKN-1 inhibitor project, whole organism, uHTS, GFP/RFP fluorescence ratio, strain VP596. 360,000 tested, 0.49% active. C. elegans VP596 Pgst-4::GFP/RFP ratio, 24 h. inhibition, % at 21.8 µM;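 active = interference check ratio from 0.5 to 1.5 plus GFP to RFP signal ratio inhibition reaching or exceeding a fixed threshold, cut at about 30% in these data, passing the limit was not always enough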
esBAF inh = Bmi1 luciferase reporter increase in mESCs, primary screen, esBAF inhibitor project, mouse ES cells, Bmi1 luciferase knock-in, single point; 24 h; 100% = twice the neutral-well signal; reporter increase, % at 12.5 µM; 350,000 tested, 2% active; in the data active = activation above about 40%; inconclusive = no clear call, values can overlap the other calls;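 note: 0% = median of the plate's neutral control wells and 100% = double that signal; a rise in the Bmi1 reporter signal indicates esBAF inhibition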
NadD block = inhibitors of S. aureus NadD, primary screen, biochemical, colorimetric, uHTS. Nicotinate-nucleotide adenylyltransferase NadD (Staphylococcus aureus N315). purified NadD enzyme, colorimetric absorbance read-out. inhibition, % at 20 µM. 360,000 tested, 0.78% active; in the data active = inhibition above about 26%
SMARCA2 activ = SMARCA2 (BRM) function activators, primary screen, cell-based, luminescence, high throughput; activation, % at 9.1 µM; AID 652017, 2013; MG213 cells, MMTV-luciferase reporter, dexamethasone, overnight; 370,000 tested, 1% active; in the data active = activation above about 7.8%;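 note: 0% = vehicle wells and 100% = reference activator wells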
Vif inh = HIV Vif self-association inhibitors, primary screen, imaging, HEK293T, single point. AID 602346, 2012. HEK293T cells, Vif self-association by quenched fluorescence, 24 h. 340,000 tested, 0.35% active. inhibition, % at 7.49 µM; in the data active = inhibition above about 50%, passing the limit was not always enough; inconclusive = no clear call, values can overlap the other calls; inactive = below about 31%
GRIN3A LBD mod = binders of NR3A ligand-binding domain, primary screen, biophysical, differential scanning fluorimetry, uHTS. Tm shift relative to glycine control, % at 25 µM. NR3A LBD differential scanning fluorimetry, Tm shift; 0% = protein alone, 100% = glycine-bound protein. 340,000 tested, 2.5% active. Glutamate receptor ionotropic, NMDA 3A (GRIN3A) ligand-binding domain;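 active = melting temperature shift of at least 10% of the positive control shift, at one fixed dose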
SMARCA2 conf = SMARCA2 (BRM) function activators, confirmation, cell-based, luminescence, triplicate | shares compounds with SMARCA2 activ | 3,500 tested, 30% active | activation, % at 9.1 µM | AID 652260, 2013 | MG213 cells, MMTV-luciferase with dexamethasone, overnight; MG213 cells expressing E1A, Rb sequestered; DMSO wells 0%, reference activator 100%;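 active = activation above its plate's cutoff, the mean activation of tested wells plus 3 SD, cut at about 7.9% in these data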
VP16 Luc act = GAL4-VP16 luciferase reporter activation, counter-screen for SMARCA2 (BRM) activator project, cell-based, pG5luc, luminescence, high throughput | shares compounds with SMARCA2 activ | HEK293 GAL4-VP16 pG5luc reporter; scaled: DMSO wells 0%, SAHA wells 100% | activation, % at 9.1 µM | 3,500 tested, 41% active | AID 686939, 2013;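 active = activation above the solvent-only control well mean plus 3 SD, averaged across control plates, cut at about 5.2% in these data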
* marks the source's active call; other numbers are inactive results; ? = inconclusive; . = no result shown.

SMILES | SKN-1 inh | esBAF inh | NadD block | SMARCA2 activ | Vif inh | GRIN3A LBD mod | SMARCA2 conf | VP16 Luc act
O=C(Nc1ccc(NC(=O)c2ccccc2F)cc1)c1cccs1 | 21 | 74* | -3 | 8.8* | -3 | 22* | 5 | 7.7*
COC(=O)N/N=C/c1cc(C)n(-c2ccccc2)c1C | 4 | 28 | 3 | 2 | -8 | -1 | . | .
COc1ccc(CCNC(=O)c2ccc3nc(N4CCCCC4)sc3c2)cc1OC | 0 | 51* | -5 | 10* | -9 | 3 | 3 | 8.5*
O=C(C[C@@H]1CC[C@H](NC(=O)c2cccnc2)[C@H](CO)O1)NCc1ccncn1 | . | -8 | . | . | . | . | . | .
CC1(c2ccncc2)Nc2ccccc2-c2nc3ccccc3n21 (centres undefined) | -5 | 38 | -3 | 9.1* | 4 | -20 | 3 | 4
O=C(CN1C(=O)CSc2ccccc21)NC1CCCC1 | -2 | 0 | -4 | 8.3* | . | -2 | 0 | 0
COc1ccc(S(=O)(=O)Nc2ccc3c(c2)CC(=O)N([C@@H](C)CO)C[C@H](C)[C@H](CN(C)Cc2ccc(C(=O)O)cc2)O3)cc1 | . | -4 | . | . | . | . | . | .
COc1ccc(NC(=O)N(C)C[C@@H]2OCCCC[C@H](C)Oc3ccc(NC(=O)Nc4c(C)noc4C)cc3C(=O)N([C@@H](C)CO)C[C@H]2C)cc1 | . | 1 | . | . | . | . | . | .
N#C[C@H]1[C@H](c2ccccc2)[C@H](CO)N1C(=O)Nc1cccc(F)c1 | . | -1 | . | . | . | . | . | .
Cc1noc(C)c1NC(=O)N(C)C[C@H]1Oc2ccc(NC(=O)NC3CCCCC3)cc2C(=O)N([C@@H](C)CO)C[C@H]1C | . | -4 | . | . | . | . | . | .
O=C(Nc1ncc(Cc2ccccc2)s1)C1CCCO1 (centres undefined) | -11 | -15 | 2 | 12* | . | -1 | 11* | 8.6*
O=[N+]([O-])c1ccccc1N/N=C/c1cc2ccccc2nc1Cl | -2 | 30 | 4 | 8.2* | . | 1 | 11* | 5.3*
COc1cc(/C=C2\CC/C(=C\c3ccc(OCCO)c(OC)c3)C2=O)ccc1OCCO | -3 | . | -8 | 0 | 3 | -6 | . | .
Cc1nnc(-c2cnn(-c3ccccc3)c2N)n1Cc1cccc(C(F)(F)F)c1 | 21 | 9 | 9 | 4 | -4 | -2 | . | .
CN1C(=O)c2cc(NS(=O)(=O)c3ccccc3Cl)ccc2OC[C@@H]2O[C@@H](CC(=O)O)CC[C@H]21 | . | 1 | . | . | . | . | . | .
CC1=NN(c2ccccc2)C(=O)C1 | -4 | 4 | 4 | -7 | -3 | 8 | . | .
O=C(O)c1cn(C2CCCCC2)c2ccccc2c1=O | 2 | 4 | 3 | 17* | 1 | 1 | -1 | 0
COc1ccc(S(=O)(=O)Nc2ccc3c(c2)C(=O)N([C@@H](C)CO)C[C@@H](C)[C@H](CN(C)C(=O)C2CCCCC2)OCCCC[C@@H](C)O3)cc1 | . | 13 | . | . | . | . | . | .
COC(=O)Cc1nnn2c1[C@H](C)[C@@H](OC)c1ccc(C(F)(F)F)cc1-2 | . | . | . | 11* | . | . | 0 | 3
Clc1ccc(OCCSc2ncccn2)cc1 | 38* | . | -4 | 8.0* | -2 | 1 | 7 | 5.5*
COc1ccccc1-n1cc2ccc([N+](=O)[O-])cc2n1 | 4 | . | -15 | 7 | 6 | 0 | . | .
O=[N+]([O-])c1cccc(-c2noc(-c3cccs3)n2)c1 | 20 | . | 1 | 11* | 34 | 0 | 5 | 4
CO[C@@H]1CN(C)C(=O)c2cc(NC(=O)c3ccccc3)ccc2OC[C@H](C)N(C)C[C@@H]1C | . | -5 | . | . | . | . | . | .
COc1cccc(NC(=O)CN(C)C(=O)c2sc3cc(Cl)ccc3c2Cl)c1 | -8 | -5 | -4 | 1 | -3 | 7 | . | .
COc1cccc(S(=O)(=O)N2CC[C@@H]3[C@H]2c2cc(Br)ccc2N[C@@H]3CO)c1 | . | -4 | . | . | . | . | . | .
SMILES | SKN-1 inh | esBAF inh | NadD block | SMARCA2 activ | Vif inh | GRIN3A LBD mod | SMARCA2 conf | VP16 Luc act
Cc1ccccc1-c1cnc2c(c1)C(=O)N([C@H](C)CO)C[C@@H](C)[C@@H](CN(C)C(=O)CC1CC1)O2 | . | -5 | . | . | . | . | . | .
COc1cccc(C(=O)N2C[C@H]3[C@@H](c4ccccc42)[C@H](CO)N3Cc2ccccc2F)c1 | . | 0 | . | . | . | . | . | .
CCOCCCNC(=O)C(NC(=O)Cc1cccs1)c1ccccc1 (centres undefined) | -10 | . | 4 | -1 | -6 | 2 | . | .
CC(CN(C)C)CN1c2ccccc2CCc2ccccc21 (centres undefined) | 7 | 1 | -5 | 8.2* | -1 | 2 | 0 | 2
CCN(CC)c1ccc(/C=N/NC(=O)c2ccoc2C)cc1 | 15 | . | -4 | 11* | 1 | 1 | 5 | 11*
O=C(COC(=O)c1cccnc1Cl)Nc1nc(-c2ccccc2)cs1 | 10 | . | -5 | 9.9* | 0 | -4 | 1 | 2
Cc1cc(C)nc(S/C=C/C(=O)c2ccccc2F)n1 | 1 | . | -10 | 14* | 8 | 0 | -13 | 2
CC(=O)NS(=O)(=O)c1ccc(NC(=O)C(Sc2ccccc2)c2ccccc2)cc1 (centres undefined) | -4 | . | -10 | 0 | . | -17 | . | .
CC(C)Cn1c(N)c(C(=O)COC(=O)c2ccc(Cl)cc2)c(=O)n(C)c1=O | 3 | . | -4 | -5 | -12 | -1 | . | .
CCOC(=O)c1c(NC(C)=O)sc2c(OCC(O)CNC(C)(C)C)c(Br)ccc12 (centres undefined) | -3 | -6 | 9 | 11* | -13 | -2 | 8.7* | 2
Oc1[nH]c2ccccc2c1N=Nc1ccc(F)cc1 | -38 | . | -3 | 5 | -2 | 0 | . | .
O=C(Nc1ccccc1F)C1CCN(C(=O)NC2CCCCC2)CC1 | 2 | 2 | -1 | 1 | 19 | 2 | . | .
Cc1ccc2nc(N3C(=O)CNC3=S)sc2c1 | 3 | . | -5 | 15* | -1 | -4 | -4 | 16*
Cc1cccc(NC(=O)/C(C#N)=C/c2ccccc2O)n1 | 7 | ? | -5 | 12* | -14 | 0 | 5 | 6.7*

Assay outcomes: PubChem BioAssay, several laboratories
